CSC inhib – blocks cancer stem cells; inhibition, % at 7.5 µM; cancer stem cell-like cells viability, luminescence; hit rate 1.1% among 300,000; in the data active means inhibition above about 75%; inconclusive means no clear call, values can overlap the other calls; tested in HMLE shEcad cells
ALR H2O2 inh – blocks human ALR sulfhydryl oxidase activity. P55789. purified ALR, DTT oxidation, H2O2 HRP-luminol luminescence. inhibition, % (test concentration not listed). hit rate 3.8% among 290,000. AID 485317;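 active means mean replicate inhibition above about 79%, with every replicate also reaching it, limit read from the data; inconclusive means only one of the two criteria met; inactive means mean below limit and not every replicate reaching it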
Target sequence (P55789 whole entry, looked up): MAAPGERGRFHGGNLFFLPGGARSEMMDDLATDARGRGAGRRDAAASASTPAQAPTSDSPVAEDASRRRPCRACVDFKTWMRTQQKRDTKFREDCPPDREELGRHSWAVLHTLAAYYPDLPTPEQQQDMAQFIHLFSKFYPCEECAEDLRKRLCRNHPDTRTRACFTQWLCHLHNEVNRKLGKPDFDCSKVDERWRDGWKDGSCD
Calb FLC – affects C. albicans growth with fluconazole. C. albicans CaCi-2 (fluconazole-resistant clinical isolate) + fluconazole, Alamar Blue growth, 48 h. growth inhibition, % (test concentration not listed). hit rate 0.57% among 300,000. AID 1979;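 active means growth inhibition above about 58% in most replicates, limit read from the data, passing the limit was not always enough; inconclusive means exactly half the replicates above a set limit; inactive means most replicates below a set limit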;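 further: all wells also contain fluconazole at 8 µg/ml as a sub-toxic cotreatment; 0% = median of DMSO wells and 100% = median of geldanamycin control wells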
PP5 inh – PP5 (human) phosphatase inhibition; P53041; purified PP5c, OMFP substrate fluorescence; AID 1987; hit rate 0.18% among 320,000; inhibition, % at 6.7 µM;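 active means inhibition above the campaign's mean inhibition across all tested compounds plus 3 SD, cut at about 9.5% in these data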;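 further: 0% = DMSO only and 100% = 100 µM cantharidin control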
PP1 counter – PP1-alpha (human) inhibition in PP5 counter-screen. AID 2235. purified PP1alpha, OMFP fluorescence. inhibition, % at 6.7 µM. hit rate 0.9% among 320,000. P62136;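 active means inhibition above the mean inhibition of all tested compounds plus 3 SD, computed separately for each screening campaign, cut at about 15% in these data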
Target sequence (P62136 whole entry, looked up): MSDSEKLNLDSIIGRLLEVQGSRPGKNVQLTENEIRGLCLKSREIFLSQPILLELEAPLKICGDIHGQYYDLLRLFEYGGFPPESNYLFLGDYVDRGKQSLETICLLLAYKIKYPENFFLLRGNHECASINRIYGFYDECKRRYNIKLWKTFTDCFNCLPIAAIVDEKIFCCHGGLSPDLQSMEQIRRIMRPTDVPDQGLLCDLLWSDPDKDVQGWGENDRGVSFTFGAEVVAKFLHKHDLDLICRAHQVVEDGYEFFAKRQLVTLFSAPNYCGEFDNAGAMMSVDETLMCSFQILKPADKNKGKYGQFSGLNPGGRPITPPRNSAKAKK
PP1 inh confirm – confirmation of human PP1 phosphatase inhibitors; purified PP1alpha, OMFP substrate fluorescence; inhibition, % at 6.7 µM; shares compounds with PP1 counter; hit rate 52% among 1,900;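 active means mean PP1 inhibition above a set limit taken from the earlier primary screen, cut at about 15% in these data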
PP5 inh counter – inhibits human PP5 phosphatase in PP1 counter-screen; shares compounds with PP1 counter; purified PP5c, OMFP fluorescence; inhibition, % at 6.7 µM; hit rate 4% among 1,900; AID 2360;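 active means mean PP5 inhibition over triplicate wells above about 9.5% taken from the earlier PP1 screen, limit read from the data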
An asterisk follows results filed as active; ? = inconclusive; / = no result given. Sampled rows, rich in hits. Any-hit rate of the full collection: about 5.4%.

SMILES	CSC inhib	ALR H2O2 inh	Calb FLC	PP5 inh	PP1 counter	PP1 inh confirm	PP5 inh counter
Cc1cccc(/C=N/Nc2ccc3ccccc3n2)c1	4	/	-14	0	0	/	/
CC(=O)c1sc2c(c1OC(=O)c1ccc(Cl)cc1Cl)c(=O)n(-c1ccccc1)c(=S)n2-c1ccccc1	67	5	-8	-1	38*	10	-2
COc1cccc(N/C(SCc2ccccc2Cl)=C(/C#N)C(=O)NCc2cccs2)c1	-29	-8	4	3	2	/	/
O=C(Nc1ccccc1N1CCOCC1)c1cccc(Oc2ccccc2)c1	/	/	1	3	7	/	/
COc1ccccc1CNC(=O)/C=C/C(=O)O	1	-13	-5	2	3	/	/
Cc1c(NS(=O)(=O)c2ccc3c(c2)c(=O)n(C)c(=O)n3C)c(=O)n(-c2ccccc2)n1C	3	-1	7	1	36*	-2	-4
O=C(NCCC1CCCCN1S(=O)(=O)c1ccc(Cl)cc1)C(=O)NCc1cccnc1 (stereo not drawn)	14	-9	16	2	52*	-3	-1
C=CCC(=O)NC(C)c1cnn(-c2ccccc2C)c1C (stereo not drawn)	-2	7	-5	4	-4	/	/
O=C(NCc1ccccc1)c1nc[nH]c1C(=O)N1CCc2ccccc2C1	-11	21	/	-1	3	/	/
CCC(C)(C)c1ccc(OCCCC[n+]2cccc(C)c2C)c(C(C)(C)CC)c1	135*	-26	109*	2	20*	-3	1
COc1ccc(CNC[C@@H](CCCCN(C)Cc2ccc(OC)cc2)N2C[C@H](c3ccccc3)N(CCc3ccc(Cl)c(Cl)c3)C(=O)C2=O)cc1	107*	-36	17	5	39*	13	-1
O=C(O)c1ccccc1-c1nc2cc(Cl)ccc2c(=O)n1O	5	0	15	7	22*	24*	0
CC(C)(C)c1cc(NCCCn2ccnc2)n2ncc(-c3ccc(Cl)cc3)c2n1	112*	-2	10	10*	38*	39*	4
O=C(N/N=C/c1ccncc1)c1ccc(NC(=O)c2cccc(Cl)c2)cc1	-5	-4	-6	2	12	/	/
FC(F)(F)c1cccc(Cc2noc(CN3C[C@@H]4CCC[C@H]3C4)n2)c1	-12	-19	-4	-1	-4	/	/
N=c1sccn1CC(=O)NCCc1ccc(Cl)cc1Cl	-4	-8	/	-1	2	/	/
COC(=O)c1ccc(-n2c(C)cc(C(=O)CCl)c2C)cc1	52	12	-32	-1	-2	/	/
COc1ccccc1-c1cc(-c2ccccc2)nc(SC(C(N)=O)c2ccccc2)c1C#N (stereo not drawn)	12	-8	-9	2	19*	27*	-6
N#Cc1c(=O)c2nc(NCCCO)ncc2n2c(=O)c3ccccc3[nH]c12	16	-35	5	5	20*	17*	1
CCOC(=O)c1sc(N2C(=O)C(O)=C(C(=O)c3ccco3)C2c2cccc([N+](=O)[O-])c2)nc1C (stereo not drawn)	20	91*	29	2	39*	45*	5
C#CCOCCOCCOCCNc1nc(N2CCN(C(=O)CCCCCCCCCCNC(=O)[C@@H](CCSC)n3cc(CCO)nn3)CC2)nc(N2CCN(C(=O)CCCCCCCCCCNC(=O)[C@H](CCC(=O)O)n3cc(CCCCCN)nn3)CC2)n1	-9	-6	/	3	18*	37*	4
COc1ccccc1NS(=O)(=O)c1cn(C)cn1	-11	-7	2	3	-3	/	/
CCOC(=O)c1sc2nc3c(SCC(=O)O)cc(C(=O)c4cc(F)ccc4O)cn3c(=O)c2c1C	26	0	5	1	61*	48*	-3
COc1ccc(CCNC(=O)CN2C(=O)NC(CCSC)C2=O)cc1 (stereo not drawn)	-11	0	5	-1	1	/	/
C/C(=N\Nc1ccc(F)cc1F)c1ccc(F)cc1	-14	-2	-11	1	-2	/	/
SMILES	CSC inhib	ALR H2O2 inh	Calb FLC	PP5 inh	PP1 counter	PP1 inh confirm	PP5 inh counter
O=C(CCc1ccccc1)Nc1nnc(-c2ccc3c(c2)OCCO3)o1	5	-16	-14	2	4	/	/
Cc1cc(N2C(=O)C(O)=C(C(=O)c3cc4ccccc4o3)C2c2ccc([N+](=O)[O-])cc2)no1 (stereo not drawn)	2	98*	0	2	30*	16*	-3
Cc1nc(NC(=O)c2ccc(Br)o2)sc1C	8	19	0	1	0	/	/
CCC(=O)N1N=C(c2c(-c3ccccc3)c3cc(Cl)ccc3[nH]c2=O)CC1c1ccco1 (stereo not drawn)	/	2	11	-1	27*	10	-1
Cc1ccc(C(=O)N2CCN(c3ccccc3)CC2)cc1C	-11	?	0	0	32*	0	-2
C=CCN=C1S/C(=C/c2ccc([N+](=O)[O-])cc2)C(=O)N1CC=C	6	-4	20	1	-3	/	/
Cc1ccc(S(=O)(=O)N2CCOCC2)cc1C(=O)Nc1ccc(S(=O)(=O)Nc2nccs2)cc1	-13	-2	-3	0	30*	0	-3
COc1cccc(CNC(=O)c2ccc(Cl)c(S(=O)(=O)N3CCOCC3)c2)c1	/	/	/	1	0	/	/
Cc1ccc(-n2ncc(C(=O)N3CCN(C(=O)c4ccco4)CC3)c2-n2cccc2)cc1	-7	-6	46	-1	-5	/	/
O=c1cc(-c2c(O)c3ccccc3n(Cc3ccccc3)c2=O)[nH][nH]1	15	67	-1	0	29*	5	2
COc1ccc(C2=NN(c3ccccc3)C(c3cn(CCC(=O)O)nc3-c3ccccc3)C2)cc1 (stereo not drawn)	-5	94*	37	2	24*	10	3
O=C(Nc1ccc(C(=O)N2CCCCC2)cc1)Nc1cccc(Cl)c1	37	-8	/	3	1	/	/
O=C(CSc1ccc(-c2cccnc2)nn1)Nc1ccccc1	-14	-4	0	1	-4	/	/
O=C(CSc1nnc(-c2ccncc2)n1Cc1ccco1)OC1CCCCC1	/	32	-10	-3	-1	/	/
Cc1ccc2nc(SCC(=O)NC3CC3)[nH]c2c1	-19	-5	0	-2	-5	/	/
C=CCC1CCCCC12NC(=O)N(c1ccccc1)N2 (stereo not drawn)	19	9	-4	-1	-2	/	/
CCOC(=O)N1CCC(=NNC(=O)c2cc3ccccc3cc2O)CC1	8	/	44	4	8	/	/
CCCCCCSc1cccc(-c2nc3cc(C)ccn3c2NCc2ccccc2)c1	63	/	-7	3	19*	4	0
COC(=O)CN(c1ccc(C)cc1)S(=O)(=O)c1ccc2c(c1)n(C)c(=O)c(=O)n2C	9	/	-13	1	0	/	/
CCN(Cc1ccccc1)S(=O)(=O)c1ccc(C(=O)Nc2nnc(C3CC3)o2)cc1	34	12	0	3	43*	34*	-4
Cc1cccc2cc3ccccc3nc12	-10	10	-7	-3	-2	/	/
Cc1ccc(NS(=O)(=O)c2ccc(NC(=O)C3CC3)cc2)cc1C	/	/	-3	/	/	/	/

Screening data as filed in PubChem.
